Common to all, as to details: mRNA level, 48 h; actives raise or lower the signal
Read-out in assay [1]: Bcl-2 (BAD) gene, BAD (gene 572)
Kind of assay: LTEA_HepaRG_BAD: Life Technologies and Expression Analysis (LTEA) Assay for Bcl-2 (BAD) gene using HepaRG (AID 2283469). Summed up: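 Read-out: qRT-PCR of BAD mRNA, normalized to three housekeeping genes. Human HepaRG cultures got 48 h chemical exposure in 0.5% DMSO, duplicate eight-point half-log series topping at 100 uM. Gain or loss of signal fitted versus DMSO vehicle.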

Read-out in assay [2]: adenosine kinase (ADK) gene, ADK (gene 132)
In words: LTEA_HepaRG_ADK: Life Technologies and Expression Analysis (LTEA) Assay for adenosine kinase (ADK) gene using HepaRG (AID 2283471). Summed up: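 ADK expression quantified by qRT-PCR, normalised to three housekeeping genes, after 48 h exposure of HepaRG cells to eight concentrations (top 100 uM, half-log steps, duplicate, 0.5% DMSO). Up- or down-regulation fitted relative to vehicle.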

Read-out in assay [3]: Alpha-fetoprotein (AFP) gene, AFP (gene 174)
In words: LTEA_HepaRG_AFP: Life Technologies and Expression Analysis (LTEA) Assay for Alpha-fetoprotein (AFP) gene using HepaRG (AID 2283472). The gist of the method:
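Measures AFP mRNA change in HepaRG after 48 h chemical exposure (8 half-log concentrations, highest 100 uM, 0.5% DMSO). Fold change relative to DMSO, fitted in both directions.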

Read-out in another assay: BCL2L11 (gene 10018)
Kind of assay: LTEA_HepaRG_BCL2L11: Life Technologies and Expression Analysis (LTEA) Assay for Bcl-2 (BCL2L11) gene using HepaRG (AID 2283473). The gist of the method:
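Read-out is BCL2L11 transcript level by qRT-PCR, normalized to three housekeeping genes and fitted bidirectionally against 0.5% DMSO vehicle. HepaRG cells received chemicals for 48 h in serum-free induction medium, 100 uM down in half-log dilutions.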

Read-out in assay [4]: Apolipoprotein A-V (APOA5) gene, APOA5 (gene 116519)
In words: LTEA_HepaRG_APOA5: Life Technologies and Expression Analysis (LTEA) Assay for Apolipoprotein A-V (APOA5) gene using HepaRG (AID 2283474). Summed up: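 Readout is APOA5 transcript level by qRT-PCR on Fluidigm dynamic arrays, normalized to three housekeeping genes. HepaRG cultures received chemicals for 48 h at up to 100 uM (half-log steps, 0.5% DMSO), with gain or loss scored relative to DMSO.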

Read-out in assay [5]: Apoptosis regulator Bcl-2 (Homo sapiens) (UniProt P10415)
Kind of assay: LTEA_HepaRG_BCL2: Life Technologies and Expression Analysis (LTEA) Assay for Bcl-2 gene using HepaRG (AID 2283475).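 Further: BCL2 transcript by TaqMan qRT-PCR normalised to ACTB GAPDH and POLR2A.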 Summed up: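 Each chemical was tested in duplicate on HepaRG cultures held in serum-free induction medium for 48 h, highest concentration 100 uM with half-log dilutions. Transcript levels came from multiplexed qRT-PCR, normalised to housekeeping genes; activity was scored in either direction relative to DMSO.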

Read-out in assay [6]: Bcl-2 (BID) gene, BID (gene 637)
In words: LTEA_HepaRG_BID: Life Technologies and Expression Analysis (LTEA) Assay for Bcl-2 (BID) gene using HepaRG (AID 2283476). Summed up:
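Assay used HepaRG hepatic cells treated 48 h in serum-free medium with half-log dilutions from 100 uM. Endpoint: BID mRNA, qRT-PCR, normalized to ACTB/GAPDH/POLR2A.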

Read-out in assay [7]: Cytochrome P450 (CYP24A1), CYP24A1 (gene 1591)
Kind of assay: LTEA_HepaRG_CYP24A1: Life Technologies and Expression Analysis (LTEA) Assay for Cytochrome P450 (CYP24A1) using HepaRG (AID 2283478). The gist of the method:
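HepaRG, 48 h chemical exposure, 8-pt half-log CRC from 100 uM, 0.5% DMSO vehicle, duplicates. Endpoint: CYP24A1 mRNA by Fluidigm TaqMan qRT-PCR, normalized ACTB/GAPDH/POLR2A; gain/loss fit vs DMSO.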

Read-out in assay [8]: Cytochrome P450 (CYP1A2), CYP1A2 (gene 1544)
Kind of assay: LTEA_HepaRG_CYP1A2: Life Technologies and Expression Analysis (LTEA) Assay for Cytochrome P450 (CYP1A2) using HepaRG (AID 2283479). Summed up: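 CYP1A2 transcript induction or loss, quantified by Fluidigm qRT-PCR against three housekeeping genes, was fitted bidirectionally against 0.5% DMSO controls. Human HepaRG cells received eight half-log concentrations from 100 uM over 48 h.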

Read-out in another assay: Caspase-3 (Homo sapiens) (UniProt P42574)
Kind of assay: LTEA_HepaRG_CASP3: Life Technologies and Expression Analysis (LTEA) Assay for cysteine-aspartic acid protease (CASP3) using HepaRG (AID 2283477). The gist of the method: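 Read-out is CASP3 mRNA level by TaqMan qRT-PCR in human HepaRG cells after 48 h chemical exposure. Eight half-log concentrations topping at 100 uM were tested in 0.5% DMSO; gain or loss was fitted relative to DMSO.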

Molecules are shown by their SMILES. Active and inactive are the calls of the source. How the source made its calls: active means hit-call score of the fitted dose curve at least 0.9, where 1 is the maximum; inactive means score below 0.9.

Chain of Caspase-3 (Homo sapiens) (P42574 whole entry, looked up): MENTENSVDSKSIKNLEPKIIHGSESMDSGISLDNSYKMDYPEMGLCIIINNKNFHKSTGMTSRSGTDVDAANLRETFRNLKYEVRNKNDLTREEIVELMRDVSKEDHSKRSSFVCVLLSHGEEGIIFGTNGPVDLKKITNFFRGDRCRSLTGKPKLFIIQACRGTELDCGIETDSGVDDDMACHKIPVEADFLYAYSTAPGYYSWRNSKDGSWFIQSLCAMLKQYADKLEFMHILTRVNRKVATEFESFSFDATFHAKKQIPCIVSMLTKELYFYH
Chain of Apoptosis regulator Bcl-2 (Homo sapiens) (P10415 whole entry, looked up): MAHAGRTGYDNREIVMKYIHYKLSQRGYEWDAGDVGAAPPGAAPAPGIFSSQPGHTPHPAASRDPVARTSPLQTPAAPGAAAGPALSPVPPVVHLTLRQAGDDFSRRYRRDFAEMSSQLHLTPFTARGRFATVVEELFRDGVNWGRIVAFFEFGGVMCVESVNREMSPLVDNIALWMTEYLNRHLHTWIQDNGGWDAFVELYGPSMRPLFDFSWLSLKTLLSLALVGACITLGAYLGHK

A word on the AC50: it is the midpoint of the concentration-response curve, whichever way the signal moves. Regarding `CC12CC1(C)C(=O)N(c1cc(Cl)cc(Cl)c1)C2=O` (stereo not given), the compound was called inactive (in assay [1]; in [2]; with BCL2L11 (gene 10018); in [4]; in assay [5]; in assay [6]). Further, in assay [7], the result was inactive. Besides, the figures for the AC50 in assay [3] and in assay [8] were 25.8 µM (active) and 3.26 µM (active), respectively.

As to `CC(C)(C)c1cc(O)ccc1O`, the result (in assay [1]; in assay [2]; in assay [3]; with BCL2L11 (gene 10018); in [4]; in assay [5]) was inactive. Further, the compound was called inactive (in assay [6]; with Caspase-3 (Homo sapiens); in assay [7]; in assay [8]).

On to `CN(C)N=O`, for which the result (in assay [1]; in [2]; in [3]; with BCL2L11 (gene 10018); in assay [4]; in assay [5]) was inactive. The outcome (in [6]; in the assay with Caspase-3 (Homo sapiens); in [7]; in assay [8]) was inactive.

In the case of `CCCCCCCCc1ccc(O)cc1`, the compound was classed as inactive (in [1]; in assay [2]; in assay [3]; in the assay with BCL2L11 (gene 10018); in assay [4]; in assay [5]). Further, the compound was called inactive (in assay [6]; with Caspase-3 (Homo sapiens); in assay [7]; in assay [8]).

With `CCOP(=S)(OCC)SCSP(=S)(OCC)OCC`, the outcome in [1], in assay [4], in [5] and in assay [6] was inactive. Also, the AC50 in [2] was 0.106 µM (active); in assay [3] it was 50 µM (active); in the assay with BCL2L11 (gene 10018), 0.228 µM (active); with Caspase-3 (Homo sapiens) it was 0.095 µM (active); in assay [8], 50 µM (active).

As for `CCOP(=S)(OCC)Oc1nc(Cl)c(Cl)cc1Cl`, the call (in assay [1]; in assay [2]; in [3]; with BCL2L11 (gene 10018); in assay [4]; in assay [5]) was inactive. Besides, the outcome (in assay [6]; with Caspase-3 (Homo sapiens); in [7]) was inactive. In assay [8], the AC50 is 50 µM (active).

With `CC(=O)[O][Hg][c]1ccccc1`, the AC50 in [1] was 12.7 µM (active); in assay [2] it was 31.5 µM (active); in assay [3], 5 µM (active); with BCL2L11 (gene 10018) it was 11.9 µM (active); in assay [4] it was 4.21 µM (active); with Caspase-3 (Homo sapiens), 23.1 µM (active). Further, in [8], the AC50 is 5 µM (active). The call in assay [5], in assay [6] and in assay [7] was inactive.

Regarding `CCC(C)(C)c1ccc(O)c(C(C)(C)CC)c1`, the result (in assay [1]; in [2]; in [3]; with BCL2L11 (gene 10018); in assay [4]; in [5]) was inactive. Moreover, the call (in [6]; with Caspase-3 (Homo sapiens); in assay [7]) was inactive. Besides, the AC50 in assay [8] is 80.4 µM (active).

Take `CC(C)(c1ccccc1)c1ccc(O)c(C(C)(C)c2ccccc2)c1`: the compound was classed as inactive (in assay [1]; in assay [2]; with BCL2L11 (gene 10018); in assay [6]; in the assay with Caspase-3 (Homo sapiens); in [7]). Also, the compound was classed as inactive in [8]. Also, the AC50 was 68.7 µM (active) in [3], 50 µM (active) in assay [4] and 81.6 µM (active) in assay [5].

With `Cc1ccccc1N`, the outcome (in assay [1]; in assay [2]; in assay [3]; with BCL2L11 (gene 10018); in [4]; in assay [5]) was inactive. The outcome (in assay [6]; with Caspase-3 (Homo sapiens); in assay [7]; in assay [8]) was inactive.

Regarding `O=C(O)C(Cl)(Cl)Cl`, the call (in assay [1]; in [2]; in [3]; with BCL2L11 (gene 10018); in [4]; in [5]) was inactive. In addition, the compound was classed as inactive (in assay [6]; with Caspase-3 (Homo sapiens); in assay [7]; in assay [8]).

On to `C[C@]12CCC(=O)C[C@@H]1CC[C@@H]1[C@@H]2CC[C@]2(C)[C@@H](O)CC[C@@H]12`, for which the compound was classed as inactive (in assay [1]; in assay [2]; in assay [3]; with BCL2L11 (gene 10018); in [4]; in [5]). Also, the call (in assay [6]; with Caspase-3 (Homo sapiens); in [7]) was inactive. The AC50 in assay [8] was 65.1 µM (active).

Turning to `ClCC(Cl)CCl`, the call (in assay [1]; in [2]; in [3]; with BCL2L11 (gene 10018); in [5]; with Caspase-3 (Homo sapiens)) was inactive. Moreover, the call in assay [7] and in [8] was inactive. For the same compound, the AC50 was 77.6 µM (active) in [4] and 84.3 µM (active) in [6].

On to `C[C@@H]1C[C@@H]([C@H](O)CC2CC(=O)NC(=O)C2)C(=O)[C@@H](C)C1`, for which the AC50 is 81.2 µM (active) in assay [2]; 15.5 µM (active) in assay [3]; 26 µM (active) in assay [4]; 50 µM (active) in assay [6]; 12.3 µM (active) in the assay with Caspase-3 (Homo sapiens). For the same compound, the compound was classed as inactive (with BCL2L11 (gene 10018); in assay [5]).

For `CC(C)(OO)c1ccccc1`, the compound was called inactive (in assay [1]; in assay [2]; in assay [3]; in the assay with BCL2L11 (gene 10018); in assay [4]; in assay [5]). Further, the call (in assay [6]; with Caspase-3 (Homo sapiens); in [7]) was inactive. In assay [8], the AC50 is 50 µM (active).

Turning to `O=C(Nc1ccc2[nH]ccc2c1)c1cc2cc(F)ccc2n1Cc1cccc(F)c1`, the compound was classed as inactive (in [1]; in assay [2]; in assay [6]; in the assay with Caspase-3 (Homo sapiens); in assay [7]). The AC50 in [3] is 25.2 µM (active); with BCL2L11 (gene 10018), 12.4 µM (active); in assay [4] it was 56.2 µM (active); in assay [5], 22.7 µM (active); in assay [8] it was 12.5 µM (active).

The record behind these values is PubChem BioAssay (EPA / NIEHS).
